According to PubChem BioAssay AID2014 (Sanford-Burnham Center for Chemical Genomics, 2009):
Out of some 290,000 compounds screened, about 3,000 (1%) were called active. The rule behind the calls is not given here. What follows is part of a selection rich in actives, with near analogues and random picks from the rest.

Biological target: Polyadenylate-binding protein 1 (Homo sapiens) (UniProt P11940)
Experiment: PABP poly(A) RNA binding inhibitors, primary screen, biochemical, fluorescence polarization, uHTS (AID 2014);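 note: calls also rest on retests at 20 µM and on dose response follow-up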
Conditions: stronger effect = higher value

Polyadenylate-binding protein 1 (Homo sapiens), sequence (P11940 whole entry, looked up): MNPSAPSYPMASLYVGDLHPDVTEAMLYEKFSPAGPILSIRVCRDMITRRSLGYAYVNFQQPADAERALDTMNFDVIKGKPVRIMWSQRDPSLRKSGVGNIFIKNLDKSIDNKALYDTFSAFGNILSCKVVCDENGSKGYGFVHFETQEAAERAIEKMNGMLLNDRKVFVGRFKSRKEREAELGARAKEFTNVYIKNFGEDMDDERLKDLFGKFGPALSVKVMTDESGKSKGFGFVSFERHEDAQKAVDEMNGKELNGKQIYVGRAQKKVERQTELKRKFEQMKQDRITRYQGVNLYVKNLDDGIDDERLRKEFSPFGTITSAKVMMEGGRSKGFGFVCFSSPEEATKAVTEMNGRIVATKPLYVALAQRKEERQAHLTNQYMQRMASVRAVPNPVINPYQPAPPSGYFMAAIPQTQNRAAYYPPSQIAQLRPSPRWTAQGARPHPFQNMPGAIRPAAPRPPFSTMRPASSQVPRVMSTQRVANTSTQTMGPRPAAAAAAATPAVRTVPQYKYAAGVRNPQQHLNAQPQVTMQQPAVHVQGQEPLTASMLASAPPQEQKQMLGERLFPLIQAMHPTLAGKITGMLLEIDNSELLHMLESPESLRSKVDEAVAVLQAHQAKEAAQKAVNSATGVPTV

| Structure (SMILES) | inhibition (at 35 µM) | inhibition (confirmation repeats, at 20 µM) [%] |
| --- | --- | --- |
| CCN(CC(=O)NCc1cccs1)C(=O)c1ccccc1F | -8.7% (inactive) | – |
| Cc1cc(C)cc(NC(=O)CCN2C(=O)c3ccccc3C2=O)c1 | 0.7% (inactive) | – |
| O=C(NNS(=O)(=O)c1ccc(Cl)cc1)C1CCN(Cc2ccccc2)CC1 | -4% (inactive) | – |
| O=C(OCc1cc2ccccc2[nH]c1=O)c1cccnc1 | -2.2% (inactive) | – |
| O=C1CCCC(O)=C1N=Nc1ccc2ncsc2c1 | -16.7% (active) | 53.4 |
| Cc1c(C(=O)N2CCN(c3ccc(F)cc3)CC2)oc2c1C(=O)CCC2 | 5.7% (inactive) | – |
| C/C(=N\NC(=O)COc1ccc(C)cc1[N+](=O)[O-])c1ccc2c(c1)OCCO2 | 3.8% (inactive) | – |
| O=C(NCCc1nnc2ccc(SCC(=O)N3CCOCC3)nn12)c1ccccc1 | 6.6% (inactive) | – |
| Cc1cccc(OC(C)C(=O)N2CCc3ccccc3C2)c1 (stereo not given) | -5.4% (inactive) | – |
| O=C(Cc1cccs1)Nc1ccc([N+](=O)[O-])cc1 | 2.1% (inactive) | – |
| Cc1ccc(Nc2nc(Cl)c(C=O)s2)cc1 | 40.3% (inactive) | 44.5 |
| CCOC(=O)[C@@H]1[C@H]2COc3cc(OC)ccc3[C@@H]2N2C(=O)N(c3cccc(C)c3)C(=O)[C@@]12C | 7.6% (inactive) | – |
| O=S(=O)(c1ccc(Br)cc1)N1CCC(c2nc3ccccc3[nH]2)CC1 | 3.9% (inactive) | – |
| O=C1CC(NNc2ccccc2)C(=O)N1c1cccc(Cl)c1 (stereo not given) | -2.5% (inactive) | – |
| COC(=O)/C=C\C(=O)Nc1cccc([N+](=O)[O-])c1 | 9.4% (inactive) | – |
| Cc1ccnc2nc(C(=O)Nc3nnc(-c4ccccc4)o3)nn12 | -1.8% (active) | 82.4 |
| COc1ccc(NC(=O)c2cccc3c2C(=O)N(CC2CCCO2)C3)cc1OC (stereo not given) | -2% (inactive) | – |
| CCN1CCN(CCNC(=O)c2ccc3c(c2)NC(=O)/C(=C\c2ccc(OC)c(OC)c2)S3)CC1 | 6.5% (inactive) | – |
| Oc1ccc(N=Cc2sc3ccccc3c2Cl)cc1 | -14% (active) | 68.6 |
| Cc1cccc(N2CCN(C(=O)/C=C/c3ccco3)CC2)c1C | -10.7% (active) | 96.7 |
| NS(=O)(=O)c1ccc(-c2ccc(/C=C3\SC(=O)NC3=O)o2)cc1 | 7.1% (inactive) | – |
| COc1ccc(C(=O)NCCSc2ccccc2C)cc1 | 1.1% (inactive) | – |
| COc1ccc(NC(=O)NN2CCN(C)CC2)c(OC)c1 | -2.5% (inactive) | – |
| COc1cccc(Nc2ncccc2C(=O)O)c1 | 11.9% (inactive) | – |
| Cc1cc(C)c2c3c(sc2n1)C(c1ccccc1)C(C#N)=C(N)O3 (stereo not given) | 120% (active) | 63.8 |
| Cc1ccc(N(Cc2cc(=O)[nH]c3ccccc23)C(=O)CCl)cc1 | 3% (inactive) | – |
| Cc1nnc(NC(=O)/C=C/c2ccco2)s1 | -3.5% (inactive) | 8.4 |
| CC(C(=O)NCCc1ccc(S(N)(=O)=O)cc1)N1C(=O)CC(C)(C)Sc2ccccc21 (stereo not given) | -1.3% (inactive) | – |
